# Reference: PubChem BioAssay (NCATS)
# Inconclusive results are not listed. Where a call stands in place of a potency, no number is given. Activity calls are given as the source filed them. Unless noted, calls come from the whole dose curve; as a rule, active = well fitted curve in the direction sought with a large enough effect; inconclusive = small, poorly fitted or top-dose-only effect, or another doubt; inactive = no such curve, though single readings can be large; an effect the other way counts as inactive or inconclusive.
# Key:
# [1] = molecular target: Mitogen-activated protein kinase 10 (Mus musculus) (UniProt Q61831); experiment: JNK3 AlphaScreen Assay (AID 530; active = well fitted curve in either direction with a large enough effect, not every such curve was filed as active;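 note: kinase came from lysate of stimulated human HepG2 cells; signal reports phosphorylation of biotinylated GST-cJun 1-79 at Ser73 with 10 µM ATP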)
# Method in brief: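 Phosphorylation of biotinylated GST-cJun(1-79) at Ser73 is measured by AlphaScreen proximity luminescence. Enzyme is JNK3 in HepG2 lysates activated with interleukin-1beta and tumor necrosis factor alpha; ATP is 10 uM final.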
# [2] = molecular target: Cytochrome P450 3A4 (Homo sapiens) (UniProt P08684); experiment: qHTS Assay for Inhibitors and Substrates of Cytochrome P450 3A4 (AID 884); note: nearly all actives have a fitted effect of over 50% in size; note: potency is the fitted concentration of half-maximal effect
# Cytochrome P450 3A4 (Homo sapiens), sequence (P08684 whole entry, looked up): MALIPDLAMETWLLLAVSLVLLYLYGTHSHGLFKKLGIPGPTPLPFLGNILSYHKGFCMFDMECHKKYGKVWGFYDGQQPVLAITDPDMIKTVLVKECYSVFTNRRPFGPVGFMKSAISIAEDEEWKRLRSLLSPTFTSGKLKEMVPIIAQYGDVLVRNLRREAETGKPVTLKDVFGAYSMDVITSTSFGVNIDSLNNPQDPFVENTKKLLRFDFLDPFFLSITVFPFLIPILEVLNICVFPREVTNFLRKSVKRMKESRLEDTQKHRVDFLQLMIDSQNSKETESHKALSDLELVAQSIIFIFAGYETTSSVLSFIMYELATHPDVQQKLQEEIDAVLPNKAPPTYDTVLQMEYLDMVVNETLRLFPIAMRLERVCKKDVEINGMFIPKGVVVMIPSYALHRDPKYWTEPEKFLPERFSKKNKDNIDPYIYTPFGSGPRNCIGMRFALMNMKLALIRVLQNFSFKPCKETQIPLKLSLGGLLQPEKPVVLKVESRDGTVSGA
# Method in brief: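 Luminescent readout of luciferin produced by CYP3A4 (20 nM) dealkylation of Luciferin-PPXE, 25 uM (its KM). NADPH-driven reaction ran 60 min at RT after 10 min compound preincubation; data scaled to 57 uM ketoconazole as 100% inhibition.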
# [3] = molecular target: Cytochrome P450 3A4 (Homo sapiens) (UniProt P08684); experiment: qHTS Assay for Activators of Cytochrome P450 3A4 (AID 885); note: nearly all actives have a fitted effect of over 65% in size
# Method in brief: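 Activators are scored by enhanced luminescence from CYP3A4 conversion of luciferin-PPXE (25uM, equal to KM) to luciferin, after 60 min at RT with an NADPH-regenerating system.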
# [4] = qHTS Assay for Lipid Storage Modulators (AID 1519; calls by dose curve); conditions: Drosophila S3 cells, BODIPY lipid droplet/cell ratio, laser cytometry, cells loaded with oleic acid
# Method in brief: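 Cells seeded at 5,000 per well were treated with compounds over a concentration series and loaded with oleic acid (400 uM, as added). Lipid droplet fluorescence (488 nm excitation, 500-530 nm channel) was read by laser-scanning cytometry and normalized to 20 uM Triacsin C.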
# [5] = AP1 Signaling Pathway (AID 357; active = well fitted curve in either direction with a large enough effect, not every such curve was filed as active;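 note: ME-180 reporter cells stimulated with EGF at its EC50 level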)
# Method in brief: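 Beta-lactamase reporter under AP-1 response element, ME-180 background. Stimulus: EC50 EGF. Compound exposure 5 h, 37 °C. Detection: CCF4, 2.5 h RT, 460/530 nm. Values: AC50 from titration.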
# [6] = Stat Signaling Pathway (AID 446; active = well fitted curve in either direction with a large enough effect, not every such curve was filed as active;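 note: ME-180 cervical cancer cells given 40 pM IL-6 alongside compound; SIE-controlled beta-lactamase reporter measured as 460/530 nm FRET emission ratio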)
# Method in brief: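 Emission at 460 and 530 nm (excitation 405 nm) reports SIE-controlled beta-lactamase in ME-180 cells. Cells received compound with 40 pM IL-6 for 5 hrs at 37 C; data scaled between 300 pM IL-6 and 125 nM JAK-inhibitor controls.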
# [7] = molecular target: Glucocorticoid receptor (Homo sapiens) (UniProt P04150); experiment: GR-GFP Redistribution (AID 450;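 active = compounds whose dose series gives a full or clear partial fitted curve of increased nuclear translocation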; note: potency is the fitted concentration of half-maximal effect); conditions: U2OS GR-GFP nuclear translocation, laser cytometry, 2 h
# Glucocorticoid receptor (Homo sapiens), sequence (P04150 whole entry, looked up, the tested form may be a part): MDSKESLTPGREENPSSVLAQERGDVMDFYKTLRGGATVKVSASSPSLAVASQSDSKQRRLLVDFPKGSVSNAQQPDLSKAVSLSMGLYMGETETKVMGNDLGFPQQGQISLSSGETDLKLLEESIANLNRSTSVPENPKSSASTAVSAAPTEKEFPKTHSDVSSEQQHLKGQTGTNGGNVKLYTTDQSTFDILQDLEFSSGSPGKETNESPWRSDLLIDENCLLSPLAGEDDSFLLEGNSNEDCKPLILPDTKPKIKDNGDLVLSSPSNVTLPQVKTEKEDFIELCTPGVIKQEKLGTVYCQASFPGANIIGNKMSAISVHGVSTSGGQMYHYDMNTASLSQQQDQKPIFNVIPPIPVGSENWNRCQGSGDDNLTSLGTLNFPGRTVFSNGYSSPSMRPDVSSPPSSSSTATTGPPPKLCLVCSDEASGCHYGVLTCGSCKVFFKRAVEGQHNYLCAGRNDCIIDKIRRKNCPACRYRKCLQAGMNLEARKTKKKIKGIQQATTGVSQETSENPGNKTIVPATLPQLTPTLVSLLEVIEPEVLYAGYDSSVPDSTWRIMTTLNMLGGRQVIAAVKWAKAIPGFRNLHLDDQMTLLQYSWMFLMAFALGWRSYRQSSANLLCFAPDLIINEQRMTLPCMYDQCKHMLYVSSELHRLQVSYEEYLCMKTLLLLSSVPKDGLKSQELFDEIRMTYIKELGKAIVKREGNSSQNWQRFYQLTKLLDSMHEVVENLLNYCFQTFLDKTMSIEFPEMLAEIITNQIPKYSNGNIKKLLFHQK
# [8] = molecular target: Glucocorticoid receptor (Homo sapiens) (UniProt P04150); experiment: GR-EFC Redistribution (AID 451; calls by dose curve; note: potency is the fitted concentration of half-maximal effect); conditions: CHO-K1 GR-EFC translocation, beta-gal luminescence, 2 h
# Method in brief: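 CHO-K1 cells stably expressing nuclear-localized β-gal enzyme acceptor and GR fused C-terminally to the enzyme donor fragment; ligand-driven nuclear translocation restores β-gal by complementation. Compounds titrated up to 46 uM final, 2 h at 37 °C; luminescence read.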
# [9] = molecular target: 3',5'-cyclic-AMP phosphodiesterase 4B (Homo sapiens) (UniProt Q07343); experiment: qHTS Assay for Inhibitors of PDE-IV (AID 607; active = well fitted activation curve with a large enough effect in the main read-out, with a control signal flat, not every such curve was filed as active)
# 3',5'-cyclic-AMP phosphodiesterase 4B (Homo sapiens), sequence (Q07343 whole entry, looked up): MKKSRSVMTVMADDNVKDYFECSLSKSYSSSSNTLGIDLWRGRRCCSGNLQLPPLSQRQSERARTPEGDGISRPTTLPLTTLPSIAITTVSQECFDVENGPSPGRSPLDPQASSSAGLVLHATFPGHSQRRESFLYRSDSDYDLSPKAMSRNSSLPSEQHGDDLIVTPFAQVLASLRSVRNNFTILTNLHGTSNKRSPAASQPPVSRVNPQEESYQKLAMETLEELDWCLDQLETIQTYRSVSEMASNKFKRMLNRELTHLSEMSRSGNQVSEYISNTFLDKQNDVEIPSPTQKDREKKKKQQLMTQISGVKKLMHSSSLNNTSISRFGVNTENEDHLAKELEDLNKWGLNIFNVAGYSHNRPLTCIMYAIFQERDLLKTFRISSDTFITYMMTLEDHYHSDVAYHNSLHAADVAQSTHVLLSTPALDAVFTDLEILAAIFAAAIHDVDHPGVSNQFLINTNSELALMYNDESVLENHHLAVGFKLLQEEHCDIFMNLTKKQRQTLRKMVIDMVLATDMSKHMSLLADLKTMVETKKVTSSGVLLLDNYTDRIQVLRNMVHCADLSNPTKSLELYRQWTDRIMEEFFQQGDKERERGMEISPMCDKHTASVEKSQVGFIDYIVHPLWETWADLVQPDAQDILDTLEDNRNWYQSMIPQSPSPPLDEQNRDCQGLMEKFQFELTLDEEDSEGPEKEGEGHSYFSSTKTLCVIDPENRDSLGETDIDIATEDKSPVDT
# Method in brief: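 The readout is membrane depolarisation from a cAMP-sensing CNG channel, detected with a potential dye at ex 535/em 590. Cells were HEK293-derived (endogenous PDE-IV) at 1000 cells/well, titrated up to 22.9 uM final.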
# [10] = molecular target: Ubiquitin carboxyl-terminal hydrolase 1 (Homo sapiens) (UniProt O94782); experiment: Inhibitors of USP1/UAF1: Pilot qHTS (AID 504865);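 note: rhodamine fluorescence freed from ubiquitin-rhodamine substrate followed over time; top concentration of the series differs between compounds; nearly all actives have a fitted effect of over 35% in size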
# Ubiquitin carboxyl-terminal hydrolase 1 (Homo sapiens), sequence (O94782 whole entry, looked up): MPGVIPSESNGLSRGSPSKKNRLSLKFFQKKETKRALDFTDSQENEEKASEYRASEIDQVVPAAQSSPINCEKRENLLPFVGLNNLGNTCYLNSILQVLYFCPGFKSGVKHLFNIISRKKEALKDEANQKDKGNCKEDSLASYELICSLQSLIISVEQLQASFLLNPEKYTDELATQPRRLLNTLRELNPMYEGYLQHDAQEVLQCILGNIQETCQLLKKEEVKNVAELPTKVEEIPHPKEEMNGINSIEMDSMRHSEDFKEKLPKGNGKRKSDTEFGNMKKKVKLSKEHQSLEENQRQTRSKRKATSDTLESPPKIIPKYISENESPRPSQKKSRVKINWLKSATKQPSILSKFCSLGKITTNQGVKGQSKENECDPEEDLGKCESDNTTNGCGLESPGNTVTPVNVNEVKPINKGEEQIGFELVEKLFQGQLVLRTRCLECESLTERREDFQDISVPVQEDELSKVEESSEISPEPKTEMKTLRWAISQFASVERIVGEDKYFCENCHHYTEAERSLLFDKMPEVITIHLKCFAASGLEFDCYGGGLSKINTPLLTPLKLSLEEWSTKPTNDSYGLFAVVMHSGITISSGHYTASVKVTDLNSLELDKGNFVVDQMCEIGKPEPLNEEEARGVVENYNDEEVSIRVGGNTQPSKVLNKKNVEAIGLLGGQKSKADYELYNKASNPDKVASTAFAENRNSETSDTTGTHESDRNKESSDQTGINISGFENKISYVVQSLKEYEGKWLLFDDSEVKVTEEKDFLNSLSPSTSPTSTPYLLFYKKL
# Method in brief: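 USP1/UAF1 complex at 1 nM preincubated 15 min at room temperature with compound, then Ub-Rho substrate added at 150 nM final. Fluorescence (480/540 nm) read kinetically in 50 mM HEPES pH 7.8, 0.5 mM EDTA, 1 mM TCEP, 0.1 mg/ml BSA, 0.01% Tween-20.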
# [11] = NFAT Signaling Pathway (AID 444; active = well fitted curve in either direction with a large enough effect, not every such curve was filed as active;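 note: carbachol stimulus at about its EC50 of 1 µM final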); conditions: Jurkat NFAT-bla M1, carbachol, beta-lactamase ratio, 5 h; at 17.2 µM (top of the series)
# Method in brief: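 Jurkat cells carrying an NFAT-driven β-lactamase reporter and co-transfected muscarinic M1 receptor were treated with compound plus carbachol (1 uM final, an EC50 level) for 5 h at 37 °C. CCF4 loading followed for 1 h at RT; 460/530 nm ratio gave %activity.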
# [12] = molecular target: ATP-dependent 6-phosphofructokinase (Trypanosoma brucei brucei) (UniProt O15648); experiment: qHTS Assay to Find Inhibitors of T. brucei phosphofructokinase: hit validation (AID 492961);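 note: luminescence reports ADP formed as PFK phosphorylates fructose-6-phosphate with ATP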
# ATP-dependent 6-phosphofructokinase (Trypanosoma brucei brucei), sequence (O15648 whole entry, looked up): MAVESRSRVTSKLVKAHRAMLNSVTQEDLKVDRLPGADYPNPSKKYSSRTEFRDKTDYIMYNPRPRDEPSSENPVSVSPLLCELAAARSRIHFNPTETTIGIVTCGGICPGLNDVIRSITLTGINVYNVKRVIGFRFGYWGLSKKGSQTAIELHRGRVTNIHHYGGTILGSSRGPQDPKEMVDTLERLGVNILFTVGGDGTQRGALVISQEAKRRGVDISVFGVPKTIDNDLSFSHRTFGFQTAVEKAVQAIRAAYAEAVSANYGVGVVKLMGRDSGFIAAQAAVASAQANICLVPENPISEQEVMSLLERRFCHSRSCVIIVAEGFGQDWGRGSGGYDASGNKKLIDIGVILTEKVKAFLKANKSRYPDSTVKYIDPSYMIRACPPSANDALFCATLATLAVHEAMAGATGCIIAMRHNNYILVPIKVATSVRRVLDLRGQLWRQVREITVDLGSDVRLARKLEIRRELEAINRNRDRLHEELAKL
# Method in brief: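 Percent activity derived from corrected luminescence, normalized between 0x and 1x enzyme controls, then fitted to concentration-response curves. Conditions: 1.25 nM PFK, 0.1 mM ATP, 0.5 mM F6P, 45 min RT.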
# [13] = molecular target: Luciferin 4-monooxygenase (Photinus pyralis) (UniProt P08659); experiment: Biochemical firefly luciferase enzyme assay for NPC (AID 624030);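 note: purified P. pyralis luciferase at 10 nM with luciferin and ATP substrate; nearly all actives have a fitted effect of over 70% in size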
# Luciferin 4-monooxygenase (Photinus pyralis), sequence (P08659 whole entry, looked up): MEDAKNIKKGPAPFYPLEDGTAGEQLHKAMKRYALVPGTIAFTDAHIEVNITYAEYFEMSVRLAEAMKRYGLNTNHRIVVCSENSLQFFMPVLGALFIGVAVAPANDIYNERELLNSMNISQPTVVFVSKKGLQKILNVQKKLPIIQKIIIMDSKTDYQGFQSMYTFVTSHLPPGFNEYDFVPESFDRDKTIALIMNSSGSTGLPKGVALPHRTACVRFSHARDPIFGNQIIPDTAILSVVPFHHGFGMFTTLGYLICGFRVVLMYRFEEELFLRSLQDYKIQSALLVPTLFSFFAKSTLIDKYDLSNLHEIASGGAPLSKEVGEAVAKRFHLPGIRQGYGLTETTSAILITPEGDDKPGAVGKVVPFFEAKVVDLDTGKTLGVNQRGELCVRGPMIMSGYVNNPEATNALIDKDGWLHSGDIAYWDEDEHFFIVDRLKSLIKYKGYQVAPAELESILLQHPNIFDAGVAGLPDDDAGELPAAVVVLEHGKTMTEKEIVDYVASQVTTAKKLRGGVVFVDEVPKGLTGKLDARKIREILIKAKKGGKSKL
# Method in brief: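 Counter-screen for direct inhibition of the luciferase enzyme by approved-drug library compounds, run at 10 nM enzyme in 50 mM Tris acetate (final). Luminescence was read within 5 min of enzyme-buffer addition and normalized to PTC124 versus DMSO (0%).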
# [14] = qHTS profiling for inhibitors of Plasmodium falciparum proliferation (AID 504749); note: nearly all actives have a fitted effect of over 60% in size; conditions: P. falciparum in erythrocytes, SYBR Green DNA, 72 h, at 28.7 µM (top of the series)
# Method in brief: (§1)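 Quantitative HTS: compounds pinned into medium, infected erythrocytes added (0.3% parasitemia, 2.5% hematocrit), 72 h culture at 37 C under 5% CO2. Saponin/Triton lysis with SYBR Green I, overnight RT, then fluorescence read.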
# C2A = experiment: as above; conditions: P. falciparum in erythrocytes, SYBR Green DNA, 72 h; series mostly up to 28.7 µM
# Method in brief: as §1
# CP217 = experiment: as above; conditions: P. falciparum in erythrocytes, SYBR Green DNA, 72 h; series mostly up to 28.7 µM
# Method in brief: as §1
# CP252 = experiment: as above; conditions: P. falciparum in erythrocytes, SYBR Green DNA, 72 h; series mostly up to 12.8 µM
# Method in brief: as §1
# CP256 = experiment: as above; conditions: P. falciparum in erythrocytes, SYBR Green DNA, 72 h; series mostly up to 28.7 µM
# Method in brief: as §1
# CP262 = experiment: as above; conditions: P. falciparum in erythrocytes, SYBR Green DNA, 72 h; series mostly up to 28.7 µM
# Method in brief: as §1
# [15] = molecular target: Cytochrome P450 1A2 (Homo sapiens) (UniProt P05177); experiment: p450-cyp1a2 (AID 410; calls by dose curve)
# Cytochrome P450 1A2 (Homo sapiens), sequence (P05177 whole entry, looked up): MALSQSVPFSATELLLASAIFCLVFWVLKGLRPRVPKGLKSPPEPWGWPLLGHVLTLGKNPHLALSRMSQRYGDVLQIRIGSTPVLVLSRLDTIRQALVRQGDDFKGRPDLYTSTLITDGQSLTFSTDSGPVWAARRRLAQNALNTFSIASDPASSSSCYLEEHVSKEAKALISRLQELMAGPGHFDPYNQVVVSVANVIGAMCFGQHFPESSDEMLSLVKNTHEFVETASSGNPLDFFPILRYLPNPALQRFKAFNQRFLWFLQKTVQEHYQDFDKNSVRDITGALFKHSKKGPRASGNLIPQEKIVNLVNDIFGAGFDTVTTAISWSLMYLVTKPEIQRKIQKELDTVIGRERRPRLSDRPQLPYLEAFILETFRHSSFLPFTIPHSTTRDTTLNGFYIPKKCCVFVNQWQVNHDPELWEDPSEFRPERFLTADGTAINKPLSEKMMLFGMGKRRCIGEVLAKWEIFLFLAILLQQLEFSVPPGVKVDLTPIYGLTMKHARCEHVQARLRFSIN
# Method in brief: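 Luminescent demethylation readout: Luciferin-ME (100uM, equal to Km) turned over by 20nM CYP1A2 for 60 min at room temperature after NADPH regeneration addition, following 10 min compound preincubation. Normalization used 57 uM furafylline as full inhibition.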
# [16] = measured here: cell count channel max response
# [17] = measured here: lipid channel max response
smiles,measurement,setting,value
O=C1C(Cl)=C(Cl)C(=O)C(Cl)=C1Cl,outcome,[1],inactive
same,Potency,[2],2 µM (active)
same,Potency,[3],inactive
same,"activity change, negative = inhibition",[4]; at 57.5 µM (top of the series),-9.83% (inactive)
same,max response,[4]; [16],-3.14%
same,max response,[4]; [17],-11.5%
CO[C@@H](C)[C@](O)(C(=O)OCC1=CCN2CC[C@@H](O)[C@H]12)C(C)C,outcome,[5],inactive
same,outcome,[6],inactive
same,Potency,[7],> 20.6 µM (inactive)
same,Potency,[8],> 20.6 µM (inactive)
same,outcome,[1],inactive
same,Potency,[9],inactive
same,"activity change, negative = inhibition",[4]; at 25.7 µM (top of the series),-0.0062% (inactive)
same,max response,[4]; [16],-11.3%
same,max response,[4]; [17],-10.6%
same,Potency,[10],inactive
CNC(=O)N(C)c1nnc(C(C)(C)C)s1,outcome,[5],inactive
same,"activity change, negative = inhibition",[11],-5.4% (inactive)
same,outcome,[6],inactive
same,Potency,[3],inactive
same,"activity change, negative = inhibition",[4]; at 57.5 µM (top of the series),6.39% (inactive)
same,max response,[4]; [16],16.4%
same,max response,[4]; [17],25.2%
COc1cc2c(cc1OC)[C@@]13CCN4CC5=CCOC6CC(=O)N2C1[C@H]6[C@@H]5C[C@@H]43 (stereo not given in full),"activity change, negative = inhibition",[4]; at 57.5 µM (top of the series),14% (inactive)
same,max response,[4]; [16],9.29%
same,max response,[4]; [17],26.2%
same,Potency,[12],inactive
same,Potency,[10],inactive
same,Potency,[13],inactive
same,"activity, negative = inhibition",[14]; parasite line A,-1.63% (inactive)
same,"activity, negative = inhibition",[14]; parasite line B,1.63% (inactive)
same,Potency,C2A,inactive
same,Potency,CP217,inactive
same,Potency,CP252,inactive
same,Potency,CP256,inactive
same,Potency,CP262,inactive
C[C@@H]1O[C@H](O[C@@H]2CC[C@@]3(C=O)[C@H]4CC[C@@]5(C)[C@@H](C6=CC(=O)OC6)CC[C@@]5(O)[C@@H]4CC[C@]3(O)C2)C[C@H](O)[C@@H]1O,Potency,[15],inactive
same,Potency,[7],> 20.6 µM (inactive)
same,Potency,[8],> 20.6 µM (inactive)
same,outcome,[1],inactive
same,Potency,[9],inactive
same,Potency,[3],inactive
same,"activity change, negative = inhibition",[4]; at 25.7 µM (top of the series),-0.93% (inactive)
same,max response,[4]; [16],-14.4%
same,max response,[4]; [17],-15.6%
same,Potency,[10],inactive
C[C@@]12CC[C@H](O)C[C@@H]1CC[C@H]1[C@@H]2C[C@@H](O)[C@]2(C)[C@@H](C3=CC(=O)OC3)CC[C@]12O,Potency,[15],inactive
same,outcome,[6],inactive
same,Potency,[7],> 20.6 µM (inactive)
same,Potency,[8],> 20.6 µM (inactive)
same,outcome,[1],inactive
same,"activity change, negative = inhibition",[4]; at 25.7 µM (top of the series),-4.23% (inactive)
same,max response,[4]; [16],-5.31%
same,max response,[4]; [17],-9.41%
same,Potency,[10],inactive
c1ccc2c(c1)[nH]c1cnccc12,outcome,[5],inactive
same,"activity change, negative = inhibition",[11],25.7% (inactive)
same,outcome,[6],inactive
same,Potency,[2],inactive
same,"activity change, negative = inhibition",[4]; at 57.5 µM (top of the series),0.155% (inactive)
same,max response,[4]; [16],-9.28%
same,max response,[4]; [17],-6.47%
CNc1ccc(C(=O)CC(O)CCC(C)C2OC(=O)CC(O)CC(=O)CC(O)CC(O)CC(O)CC(O)CC3(O)CC(O)C(C(=O)OC)C(CC(O[C@@H]4OC(C)C(O)C(N)C4O)/C=C/C=C/C=C/C=C/C=C/C=C/C=C/C2C)O3)cc1 (stereo not given in full),Potency,[2],inactive
same,"activity change, negative = inhibition",[4]; at 57.5 µM (top of the series),9.29% (inactive)
same,max response,[4]; [16],14.1%
same,max response,[4]; [17],27.6%
same,Potency,[12],inactive
same,Potency,[13],inactive
same,"activity, negative = inhibition",[14]; parasite line A,6.26% (inactive)
same,"activity, negative = inhibition",[14]; parasite line B,3.77% (inactive)
same,Potency,C2A,inactive
same,Potency,CP217,inactive
same,Potency,CP252,inactive
same,Potency,CP256,inactive
same,Potency,CP262,inactive
